The nature of experiment [1]: E. coli DRC41 culture turbidity changes, primary screen, E. coli filamentation inducer project, strain DRC41, OD650, 48 h (AID 1152).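 Also: E. coli MC1000 strain DRC41 lacking acrAB efflux pump and sulA.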 The conditions noted are these: E. coli DRC41 (acrAB sulA), higher = more signal, called active from +8 up or from −8 down.
A short description of experiment [2]: small-molecule binders of probe aLefty1, primary screen, biochemical, small-molecule microarray, 635/667 nm fluorescence (AID 1153).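 Also: score merges spot fluorescence with signal-to-noise ratio from the scanned slide images.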 Particulars: higher = more signal.
Experiment [3] is described as follows: PSAC antagonists in infected red cells, primary screen, cell-based, P. falciparum Indochina, OD700, 1 h (AID 1154). Particulars: P. falciparum Indochina infected RBC osmotic lysis, higher = more signal, called active from +8 up or from −8 down.
Experiment [4] in a line: PSAC antagonists in infected red cells, primary screen, cell-based, P. falciparum Indochina, OD700, 2 h (AID 1155).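 Also: lysis reports solute entry through the parasite surface anion channel PSAC; channel blockers reduce lysis of infected cells.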 Particulars: P. falciparum Indochina infected erythrocytes, osmotic lysis OD700; higher = more signal, called active from +8 up or from −8 down.
Experiment [5] is described as follows: osmotic lysis modulators in infected erythrocytes, primary screen, PSAC antagonist project, cell-based, P. falciparum Indochina, OD700, 3 h (AID 1156). The conditions noted are these: higher = more signal, called active from +8 up or from −8 down.
A short description of experiment [6]: PSAC antagonists in infected red cells, primary screen, cell-based, P. falciparum Indochina, OD700, 18 h (AID 1157). Particulars: P. falciparum Indochina infected erythrocytes, osmotic lysis OD700, 18 h; higher = more signal, called active from +8 up or from −8 down.
Experiment [7] in a line: modulators of S6 phosphorylation in cells, primary screen, cell-based, A549, cytoblot, luminescence, serum-stimulated (AID 1158).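 Also: serum-stimulated A549 lung adenocarcinoma cells; signal is phosphorylated S6 detected by cytoblot immunostaining with HRP secondary.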 Particulars: A549 phospho-S6 cytoblot, 5 h, higher = more signal.
The target of experiment [8] is NADPH oxidase 2 (Homo sapiens) (UniProt P04839). Kind of experiment: NOX2-dependent H2O2 signal modulators, primary screen, NOX inhibitor project, cell-based, HEK293-NOX2, PMA-stimulated, Amplex Red fluorescence (AID 1159). Also: test concentration not given here. The conditions noted are these: 45 min, higher = more signal, called active from +8 up or from −8 down.
Chain of NADPH oxidase 2 (Homo sapiens) (P04839 whole entry, looked up): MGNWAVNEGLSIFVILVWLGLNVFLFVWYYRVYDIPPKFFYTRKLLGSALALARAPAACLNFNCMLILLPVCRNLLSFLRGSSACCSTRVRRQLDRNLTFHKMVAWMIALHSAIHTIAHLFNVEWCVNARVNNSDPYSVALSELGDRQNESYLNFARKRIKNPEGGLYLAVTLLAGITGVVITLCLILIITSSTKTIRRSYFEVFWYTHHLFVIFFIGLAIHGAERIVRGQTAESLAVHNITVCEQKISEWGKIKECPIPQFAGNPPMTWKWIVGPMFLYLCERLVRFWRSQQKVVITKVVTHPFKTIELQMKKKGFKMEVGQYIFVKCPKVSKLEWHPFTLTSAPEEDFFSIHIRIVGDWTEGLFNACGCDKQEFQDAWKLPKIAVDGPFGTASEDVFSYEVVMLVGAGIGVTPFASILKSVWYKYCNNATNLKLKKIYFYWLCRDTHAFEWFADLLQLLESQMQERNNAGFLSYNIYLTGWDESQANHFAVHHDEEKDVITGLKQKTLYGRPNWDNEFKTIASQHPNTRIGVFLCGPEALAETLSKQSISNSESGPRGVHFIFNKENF
The target of experiment [9] is NADPH oxidase 4 (Homo sapiens) (UniProt Q9NPH5). Kind of experiment: NOX4-dependent H2O2 signal modulators, primary screen, NOX inhibitor project, cell-based, HEK293-NOX4, tetracycline-induced, Amplex Red fluorescence (AID 1160). The conditions noted are these: 45 min, higher = more signal, called active from +8 up or from −8 down.
Chain of NADPH oxidase 4 (Homo sapiens) (Q9NPH5 whole entry, looked up): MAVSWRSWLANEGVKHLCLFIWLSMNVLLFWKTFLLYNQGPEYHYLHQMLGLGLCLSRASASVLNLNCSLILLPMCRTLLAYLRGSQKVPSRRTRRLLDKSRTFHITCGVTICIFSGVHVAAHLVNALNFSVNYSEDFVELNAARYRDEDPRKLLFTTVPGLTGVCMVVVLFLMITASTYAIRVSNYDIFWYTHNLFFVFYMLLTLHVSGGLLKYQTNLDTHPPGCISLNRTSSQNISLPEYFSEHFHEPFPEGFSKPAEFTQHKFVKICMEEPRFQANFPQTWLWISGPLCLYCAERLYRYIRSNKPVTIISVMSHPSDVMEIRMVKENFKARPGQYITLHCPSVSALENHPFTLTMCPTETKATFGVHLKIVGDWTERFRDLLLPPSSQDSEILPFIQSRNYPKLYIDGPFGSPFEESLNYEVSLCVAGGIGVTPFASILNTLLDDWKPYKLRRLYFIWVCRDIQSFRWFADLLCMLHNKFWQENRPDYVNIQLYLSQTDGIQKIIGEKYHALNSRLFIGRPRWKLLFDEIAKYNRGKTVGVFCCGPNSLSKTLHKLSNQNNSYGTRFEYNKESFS
Experiment [10] deals with NADPH oxidase 5 (Homo sapiens) (UniProt Q96PH1). Kind of experiment: NOX5-dependent H2O2 signal modulators, primary screen, NOX inhibitor project, cell-based, HEK293-NOX5, Amplex Red fluorescence (AID 1161). Particulars: HEK293-NOX5, ionomycin, 45 min, higher = more signal.
Chain of NADPH oxidase 5 (Homo sapiens) (Q96PH1 whole entry, looked up): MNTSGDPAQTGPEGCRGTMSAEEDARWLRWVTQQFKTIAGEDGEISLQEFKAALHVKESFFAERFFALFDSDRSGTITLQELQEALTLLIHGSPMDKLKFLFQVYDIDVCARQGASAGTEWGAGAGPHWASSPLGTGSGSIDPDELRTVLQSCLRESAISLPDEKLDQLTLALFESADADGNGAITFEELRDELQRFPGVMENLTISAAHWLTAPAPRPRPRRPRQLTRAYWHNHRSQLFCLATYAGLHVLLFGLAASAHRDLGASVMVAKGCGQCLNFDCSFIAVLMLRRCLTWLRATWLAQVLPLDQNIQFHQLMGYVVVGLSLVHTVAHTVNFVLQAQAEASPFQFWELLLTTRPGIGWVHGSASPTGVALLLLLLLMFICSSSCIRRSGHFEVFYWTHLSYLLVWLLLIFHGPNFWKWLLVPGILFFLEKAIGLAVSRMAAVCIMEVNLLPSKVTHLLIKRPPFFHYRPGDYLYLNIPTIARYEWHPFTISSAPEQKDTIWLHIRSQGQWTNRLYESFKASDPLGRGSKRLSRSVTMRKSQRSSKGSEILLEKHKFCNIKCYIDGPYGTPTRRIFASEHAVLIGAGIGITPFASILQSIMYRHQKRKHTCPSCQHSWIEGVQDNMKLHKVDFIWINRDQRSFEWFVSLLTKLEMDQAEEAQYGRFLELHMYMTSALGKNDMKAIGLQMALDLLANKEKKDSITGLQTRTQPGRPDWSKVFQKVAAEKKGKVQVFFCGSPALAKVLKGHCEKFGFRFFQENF
A short description of experiment [11]: A549 cell viability effects, profiling panel, calcein-AM fluorescence, 48 h, basal (AID 1162). Also: test concentration not given here. The conditions noted are these: higher = more signal.
A short description of experiment [12]: adipocyte viability effects, profiling panel, cell-based, 3T3-L1 adipocytes, calcein-AM fluorescence, 48 h, basal (AID 1163). Also: test concentration not given here. Particulars: 3T3-L1 adipocytes viability, higher = more signal.
Experiment [13] is described as follows: HepG2 cell viability effects, profiling panel, calcein-AM fluorescence, 48 h, basal (AID 1164). Also: test concentration not given here. The conditions noted are these: higher = more signal.
The nature of experiment [14]: MM1S cell viability effects, profiling panel, calcein-AM fluorescence, 48 h, basal (AID 1165).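 Also: viability of MM1S multiple myeloma cells under basal unstimulated conditions; test concentration not given here.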 Particulars: higher = more signal.
Experiment [15] in a line: basal RPMI8226 viability, no added stimulus, profiling panel, cell-based, calcein-AM fluorescence, 48 h, PK04 Diversity Set (AID 1166).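 Also: cells grown under basal conditions without added stimulus; test concentration not given here.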 Particulars: RPMI8226 myeloma viability, higher = more signal.
A short description of experiment [16]: basal HepG2 mitochondrial membrane potential changes, profiling panel, cell-based, JC-1 fluorescence, 24 h, 100 nL compound (AID 1167). Also: test concentration not given here. The conditions noted are these: higher = more signal.
Experiment [17] is described as follows: basal 3T3-L1 adipocyte mitochondrial potential changes, profiling panel, cell-based, JC-1 fluorescence, 3T3-L1 adipocytes, 24 h, 100 nL compound (AID 1168). Also: test concentration not given here. The conditions noted are these: JC-1 mitochondrial fluorescence, higher = more signal, called active from +8 up or from −8 down.
A short description of experiment [18]: basal RPMI8226 mitochondrial membrane potential changes, profiling panel, cell-based, JC-1 fluorescence, 24 h, 100 nL compound (AID 1169). Also: test concentration not given here. Particulars: RPMI8226 myeloma, JC-1 mitochondrial potential fluorescence, higher = more signal.
Experiment [19] can be described thus: basal MM1S mitochondrial membrane potential changes, profiling panel, cell-based, JC-1 fluorescence, 24 h, 100 nL compound (AID 1170). Also: test concentration not given here. Particulars: higher = more signal.
The nature of experiment [20]: A549 lung cancer cell viability effects, profiling panel, resazurin fluorescence, 24 h, PK04 Diversity Set (AID 1171). Also: test concentration not given here. The conditions noted are these: higher = more signal, called active from +8 up or from −8 down.

The source made the active and inactive calls.

As for `C=CCOC(=O)[C@H]1[C@@H]2C(=O)O[C@@H](c3ccccc3)[C@@H](c3ccccc3)N2[C@@H](c2ccc(OCCOC(=O)[C@@H]3C[C@@H]4C(=O)N[C@@H](Cc5ccccc5)C(=O)N4[C@@H]3c3ccc(O)cc3)cc2)[C@]12C(=O)Nc1ccccc12`, the z-score is -0.126 (inactive) in [1]; 2.33 (inactive) in experiment [3]; 0.776 (inactive) in experiment [4]; 1.28 (inactive) in [5]; 0.914 (inactive) in [6]; 0.896 in experiment [7]. Further, the z-score is 1.48 (inactive) in experiment [8]; 1.14 (inactive) in [9]; 2.13 in experiment [10]; 0.137 in experiment [11]; -0.156 in experiment [12]; -0.338 in [13]. Further, the z-score is -1.31 in [14]; 0.0712 in experiment [15]; -1.37 in [16]; -0.262 (inactive) in [17]; -0.616 in experiment [18]; -1.02 in experiment [19]. Besides, in experiment [20], the z-score was 0.0598 (inactive). Moreover, the composite z-score in experiment [2] is -0.0235.
For the compound `C=CCOC(=O)[C@@H]1[C@H]2C(=O)O[C@H](c3ccccc3)[C@H](c3ccccc3)N2[C@H](c2ccc(OCCOC(=O)[C@H]3C[C@H]4C(=O)NCC(=O)N4[C@H]3c3ccc(O)cc3)cc2)[C@@]12C(=O)Nc1ccc(I)cc12`, the z-score in experiment [1] is -0.707 (inactive); in experiment [3], 8.8 (active); in experiment [4], 2.39 (inactive); in experiment [5] it was 0.345 (inactive); in experiment [6] it was 1.16 (inactive); in experiment [7], 0.379. The z-score is 0.588 (inactive) in experiment [8]; 0.812 (inactive) in experiment [9]; 0.711 in experiment [10]; -0.441 in experiment [11]; -0.105 in experiment [12]; 0.273 in experiment [13]. For the same compound, the z-score in [14] is -0.172; in experiment [15], -0.0622; in experiment [16], -1.59; in experiment [17] it was 0.91 (inactive); in experiment [18], -0.772; in experiment [19], -1. In addition, the z-score in [20] is 1.1 (inactive). Also, the composite z-score in [2] is -0.154.
As to `O=C1C2C=CC(C(O)c3cccc(O)c3)N(Nc3ccccc3F)C2C(=O)N1c1ccccc1` (stereo not given), the z-score in experiment [1] is 0.906 (inactive); in [3], 9.49 (active); in [4], 1.43 (inactive); in [5] it was 0.868 (inactive); in [6] it was 0.0443 (inactive); in [7], 3. Also, the z-score in [8] was -4.98 (inactive); in experiment [9] it was -5.16 (inactive); in experiment [10], -6.27; in [11] it was -0.769; in experiment [12] it was 0.906; in experiment [13] it was -1.28. Besides, the z-score in [14] was -1.95; in [15], -1.9; in [16], -1.66; in experiment [17], -1.85 (inactive); in experiment [18], 0.742; in [19], -1.64. Besides, the z-score in experiment [20] is 0.249 (inactive). In experiment [2], the composite z-score is 0.137.
As to `O=C1OCCC/C=C\[C@H]2OC34C=CCN(Cc5ccccc5)C(=O)[C@H]3N(CCCCCO)C(=O)[C@@H]4C12` (stereo not given in full), the z-score in experiment [1] is 0.435 (inactive); in [3], -0.457 (inactive); in experiment [4], -0.172 (inactive); in [5], -0.123 (inactive); in experiment [6], -0.354 (inactive); in experiment [7], -0.412. For the same compound, the z-score in [8] is 1.17 (inactive); in experiment [9] it was 0.487 (inactive); in experiment [10], 1.76; in experiment [11], 0.379; in experiment [12] it was 0.65; in [13], 0.414. The z-score is 1.03 in experiment [14]; -0.42 in experiment [15]; -0.0205 in experiment [16]; -0.0419 (inactive) in experiment [17]; 0.803 in experiment [18]; -0.322 in experiment [19]. The z-score in experiment [20] was 1.37 (inactive). In experiment [2], the composite z-score was -0.094.
